Among the data in PubChem BioAssay (NCATS) are Potency values, retold here.

SMILES strings stand for the structures. Inconclusive results are not listed. The source made the active and inactive calls. Calls follow the shape of the dose curve; as a rule, active = well fitted cell-killing curve with a large enough effect; inconclusive = small, poorly fitted or top-dose-only effect, or effect the other way; inactive = no such curve, though single readings can be large or run the other way.

Assay [1] is described as follows: Quantitative High-Throughput drug screen in 47 multiple myeloma cell lines against the NCATS MIPE library collection: OCIMY1_PLB cell viability assay (AID 1918979). Also: series mostly up to about 46 µM; nearly all actives have a fitted effect of over 35% in size. The gist of the method: (§1)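 Myeloma cells (500/well) treated with MIPE 4.0 compounds for 48 h at 37 °C, 5% CO2. Viability read as ATP via CellTiter-Glo luminescence after 5 min at RT; DMSO-only wells = 100%, media-only = 0% viability.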

A short description of assay [2]: Quantitative High-Throughput drug screen in 47 multiple myeloma cell lines against the NCATS MIPE library collection: MM1R_ATCC cell viability assay (AID 1918981). Also: nearly all actives have a fitted effect of over 35% in size. Also: potency is read from the fitted curve at half-maximal effect. A digest of the protocol:
as §1

Assay [3] is described as follows: Quantitative High-Throughput drug screen in 47 multiple myeloma cell lines against the NCATS MIPE library collection: L363_DSMZ cell viability assay (AID 1918984). Also: nearly all actives have a fitted effect of over 40% in size. Also: potency is read from the fitted curve at half-maximal effect. The gist of the method: as §1
A short description of assay [4]: Quantitative High-Throughput drug screen in 47 multiple myeloma cell lines against the NCATS MIPE library collection: OPM1_PLB cell viability assay (AID 1918989). Also: nearly all actives have a fitted effect of over 40% in size. Also: potency is read from the fitted curve at half-maximal effect. The gist of the method: as §1
Assay [5] in a line: Quantitative High-Throughput drug screen in 47 multiple myeloma cell lines against the NCATS MIPE library collection: MM1S_ATCC cell viability assay (AID 1918980). Also: potency is read from the fitted curve at half-maximal effect; nearly all actives have a fitted effect of over 45% in size. The gist of the method:
as §1

The nature of assay [6]: Quantitative High-Throughput drug screen in 47 multiple myeloma cell lines against the NCATS MIPE library collection: KMS34_JCRB cell viability assay (AID 1918985). Also: nearly all actives have a fitted effect of over 40% in size. Also: potency is read from the fitted curve at half-maximal effect. The gist of the method:
as §1

Assay [7] in a line: Quantitative High-Throughput drug screen in 47 multiple myeloma cell lines against the NCATS MIPE library collection: LP1_DSMZ cell viability assay (AID 1918982). Also: nearly all actives have a fitted effect of over 35% in size. Also: potency is read from the fitted curve at half-maximal effect. A digest of the protocol: as §1
Assay [8] is described as follows: Quantitative High-Throughput drug screen in 47 multiple myeloma cell lines against the NCATS MIPE library collection: KMS28PE_JCRB cell viability assay (AID 1918983). Also: nearly all actives have a fitted effect of over 35% in size. Also: potency is read from the fitted curve at half-maximal effect. A digest of the protocol: as §1
Assay [9] in a line: Quantitative High-Throughput drug screen in 47 multiple myeloma cell lines against the NCATS MIPE library collection: OCIMY5_PLB cell viability assay (AID 1918988). Also: nearly all actives have a fitted effect of over 65% in size. Also: potency is read from the fitted curve at half-maximal effect. A digest of the protocol:
as §1

Assay [10] can be described thus: Quantitative High-Throughput drug screen in 47 multiple myeloma cell lines against the NCATS MIPE library collection: OCIMY7_PLB cell viability assay (AID 1918987). Also: potency is read from the fitted curve at half-maximal effect; nearly all actives have a fitted effect of over 65% in size. The gist of the method: as §1

Turning to `Clc1ccccc1C(c1ccccc1)(c1ccccc1)n1ccnc1`, the Potency entry in [1] was “inactive”.
With `Clc1ccc(C(c2ccccc2Cl)C(Cl)Cl)cc1` (stereo unspecified), the Potency in assay [2] was 14.8 µM (active); in assay [4], 20.9 µM (active). Also, the Potency result in [3] is “inactive”.
On to `CC(C)C(=O)Nc1ccc([N+](=O)[O-])c(C(F)(F)F)c1`, for which the Potency is 1.66 µM (active) in [5] and 8.33 µM (active) in assay [4]. Moreover, in assay [6], the Potency result was “inactive”.
Turning to `COc1ccccc1N1CCN(CC(O)COc2cccc3ccccc23)CC1` (stereo unspecified), the Potency result in [7] and in assay [6] was “inactive” throughout. Also, in assay [4], the Potency was 14.8 µM (active).
Regarding `Nc1ccn([C@H]2CC[C@@H](CO)O2)c(=O)n1`, in [8], the Potency entry is “inactive”.
As to `CN(C)c1nc(N(C)C)nc(N(C)C)n1`, the Potency entry in assay [2], in assay [7], in assay [3], in assay [6] and in assay [4] was “inactive” in each case. Moreover, the Potency in assay [8] is 23.5 µM (active).
With `C[C@](N)(Cc1ccc(O)c(O)c1)C(=O)O`, the Potency result in assay [3] is “inactive”.
As to `CN1C2CCC1CC(OC(=O)C(CO)c1ccccc1)C2` (stereo unspecified), the Potency entry in assay [2], in assay [7] and in assay [3] was “inactive” each time.
For the molecule `CC(C)NCC(O)c1ccc(O)c(O)c1` (stereo unspecified), the Potency was 0.166 µM (active) in [5], 1.87 µM (active) in assay [3], 5.26 µM (active) in assay [9] and 4.18 µM (active) in [4].
`C[C@H]1c2cccc(O)c2C(O)=C2C(=O)[C@]3(O)C(O)=C(C(N)=O)C(=O)[C@@H](N(C)C)[C@@H]3[C@@H](O)[C@@H]21`: in [10], the Potency is 11.8 µM (active).
On to `Cc1cn([C@H]2C=C[C@@H](CO)O2)c(=O)[nH]c1=O`, for which the Potency result in assay [3], in assay [6] and in assay [4] was “inactive” throughout.
In the case of `COc1cc2c(c(OC)c1OC)-c1ccc(OC)c(=O)cc1[C@@H](NC(C)=O)CC2`, the Potency result in assay [3] is “inactive”.
Consider `COc1cc2nc(N3CCN(C(=O)C4COc5ccccc5O4)CC3)nc(N)c2cc1OC` (stereo unspecified), for which the Potency was 20.9 µM (active) in assay [2], 11.8 µM (active) in assay [7], 23.5 µM (active) in [8] and 18.7 µM (active) in [4]. Further, the Potency entry in assay [3] and in assay [6] was “inactive” throughout.
On to `CN1CCC(=C2c3ccccc3C=Cc3ccccc32)CC1`, for which the figures for the Potency in [5], in assay [10] and in [4] were 14.8 µM (active), 5.9 µM (active) and 18.7 µM (active), respectively.
Consider `CCCNCC(O)COc1ccccc1C(=O)CCc1ccccc1` (stereo unspecified), for which the Potency entry in assay [6] was “inactive”.
With `NCCCCCC(=O)O`, the Potency in assay [5] was 16.6 µM (active). Further, the Potency result in assay [3] and in assay [4] was “inactive” in each case.
Turning to `COc1cc2nc(N3CCN(C(=O)c4ccco4)CC3)nc(N)c2cc1OC`, the Potency in assay [5] is 20.9 µM (active); in assay [3], 7.43 µM (active); in [10], 10.5 µM (active).
Turning to `CCN1CCCC1CNC(=O)c1cc(S(=O)(=O)CC)c(N)cc1OC` (stereo unspecified), the Potency entry in assay [2], in assay [7], in [8], in assay [6] and in assay [9] was “inactive” in each case.
Turning to `NS(=O)(=O)c1cc2c(cc1Cl)NCNS2(=O)=O`, the Potency entry in assay [7], in assay [3] and in assay [6] was “inactive” throughout.
On to `Fc1ccc([C@@H]2CCNC[C@H]2COc2ccc3c(c2)OCO3)cc1`, for which the Potency in [2] was 18.7 µM (active); in [8], 20.9 µM (active).
Regarding `Cc1cc(C(C)(C)C)c(O)c(C)c1CC1=NCCN1`, the Potency result in [2], in assay [7], in assay [8] and in assay [3] was “inactive” in each case.
`CC(COc1ccccc1)N(CCCl)Cc1ccccc1` (stereo unspecified): the Potency result in assay [7] and in assay [6] was “inactive” each time. For the same molecule, in assay [9], the Potency is 26.4 µM (active).
As to `Clc1ccc2nsnc2c1NC1=NCCN1`, the Potency entry in [7] was “inactive”.
In the case of `CC(=O)OCC(CCn1cnc2cnc(N)nc21)COC(C)=O`, the Potency entry in [8], in [3] and in assay [6] was “inactive” in each case.
For `O=c1[nH]cc(F)c(=O)[nH]1`, the Potency in assay [5] is 14.8 µM (active); in [10] it was 7.43 µM (active). For the same molecule, in assay [9], the Potency result is “inactive”.
With `Cc1cc(C(C)(C)C)cc(C)c1CC1=NCCN1`, the Potency result in assay [2], in assay [8] and in [6] was “inactive” in each case.
In the case of `COc1ccccc1OCC(O)CN1CCN(CC(=O)Nc2c(C)cccc2C)CC1` (stereo unspecified), the Potency entry in assay [2] and in assay [3] was “inactive” throughout.
In the case of `COc1ccc(C2CNC(=O)C2)cc1OC1CCCC1` (stereo unspecified), the Potency entry in assay [7], in assay [3] and in assay [4] was “inactive” each time.
Turning to `O=C1N(c2ccccc2)c2ccccc2C1(Cc1ccncc1)Cc1ccncc1`, the Potency in assay [2] is 26.4 µM (active). Further, the Potency entry in assay [6] and in assay [4] was “inactive” each time.
Consider `O=C(C1CCCCC1)N1CC(=O)N2CCc3ccccc3C2C1` (stereo unspecified), for which the Potency entry in [2], in assay [8], in [3], in assay [6] and in [9] was “inactive” throughout.
`CCCCc1oc2ccccc2c1C(=O)c1cc(I)c(OCCN(CC)CC)c(I)c1`: the Potency in assay [5] was 2.35 µM (active); in assay [6], 11.8 µM (active); in assay [10], 18.7 µM (active).
As for `Cc1cn([C@H]2C[C@H](N=[N+]=[N-])[C@@H](CO)O2)c(=O)[nH]c1=O`, the Potency in [5] was 3.32 µM (active); in assay [4], 29.6 µM (active). In addition, the Potency result in assay [6] is “inactive”.
`Cc1ccc(C(=O)Nc2ccc(S(=O)(=O)O)c3cc(S(=O)(=O)O)cc(S(=O)(=O)O)c23)cc1NC(=O)c1cccc(NC(=O)Nc2cccc(C(=O)Nc3cc(C(=O)Nc4ccc(S(=O)(=O)O)c5cc(S(=O)(=O)O)cc(S(=O)(=O)O)c45)ccc3C)c2)c1`: the Potency entry in assay [2] and in assay [3] was “inactive” in each case.
`O=C1Cc2cc(CCN3CCN(c4nsc5ccccc45)CC3)c(Cl)cc2N1`: the Potency in assay [2] and in assay [6] was 20.9 µM (active) throughout.
